Out of some 370,000 compounds screened, about 400 (0.11%) were called active. The entries come from a sample that favours actives as a whole. Values without a mark were called inactive.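 How the source made its calls: active means activation at 10 µM reaching about 35% in either raw or pattern-adjusted values (limit read from the data); inactive means the rest.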
Target: Atrial natriuretic peptide receptor 2 (Homo sapiens) (UniProt P20594)
Experiment: GC-B stimulated cGMP production enhancers – HEK293 GC-B cells, cGMP TR-FRET, EC30 CNP, primary screen (AID 1920062)
Conditions: at 10 µM, active compounds read high, 0% at EC30 CNP, 100% saturating CNP

Chain of Atrial natriuretic peptide receptor 2 (Homo sapiens) (P20594 whole entry, looked up): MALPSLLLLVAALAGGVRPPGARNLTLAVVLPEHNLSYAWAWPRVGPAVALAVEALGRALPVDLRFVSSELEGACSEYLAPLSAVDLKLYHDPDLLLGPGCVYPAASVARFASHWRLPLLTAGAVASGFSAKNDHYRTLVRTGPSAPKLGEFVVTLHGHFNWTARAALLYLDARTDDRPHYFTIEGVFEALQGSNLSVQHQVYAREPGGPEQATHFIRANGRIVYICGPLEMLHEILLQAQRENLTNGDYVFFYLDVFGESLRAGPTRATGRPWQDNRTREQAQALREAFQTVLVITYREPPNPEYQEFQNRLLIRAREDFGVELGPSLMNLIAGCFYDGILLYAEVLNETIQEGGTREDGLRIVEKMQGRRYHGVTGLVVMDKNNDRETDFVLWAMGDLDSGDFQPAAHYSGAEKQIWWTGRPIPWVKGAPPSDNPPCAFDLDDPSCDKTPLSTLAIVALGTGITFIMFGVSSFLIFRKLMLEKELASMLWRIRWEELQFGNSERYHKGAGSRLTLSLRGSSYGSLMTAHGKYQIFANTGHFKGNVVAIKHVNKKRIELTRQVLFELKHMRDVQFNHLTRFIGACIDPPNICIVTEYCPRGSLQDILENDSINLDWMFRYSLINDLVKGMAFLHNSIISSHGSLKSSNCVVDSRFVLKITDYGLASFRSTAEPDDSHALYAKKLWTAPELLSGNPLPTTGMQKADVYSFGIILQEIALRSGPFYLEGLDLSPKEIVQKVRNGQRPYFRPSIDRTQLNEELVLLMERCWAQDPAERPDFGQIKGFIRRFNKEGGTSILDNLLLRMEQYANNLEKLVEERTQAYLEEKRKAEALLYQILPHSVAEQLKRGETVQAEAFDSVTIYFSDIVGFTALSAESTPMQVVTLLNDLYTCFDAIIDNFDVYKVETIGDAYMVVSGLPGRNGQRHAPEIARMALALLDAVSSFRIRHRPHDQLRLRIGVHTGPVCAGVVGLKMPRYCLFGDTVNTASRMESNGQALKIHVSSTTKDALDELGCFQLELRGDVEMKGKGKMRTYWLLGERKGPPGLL

Structure (SMILES)	activation
CC(=O)Nc1cccc(-c2cc(NC(C)=O)c3ncc(-c4ccccc4)n3c2)c1	5.87%
COC(=O)c1ccc2nc(-c3ccc(F)cc3)c(Cc3ccc(C)cc3)n2c1	41.9% (active)
O/N=C(\c1ccc2c(c1)OCCO2)C1CCCCC1	0.81%
CN(Cc1cccnc1)C(=O)c1cc(COc2ccc3ncccc3c2)on1	0.47%
CCN(CC)C(=O)Cn1cc(S(=O)(=O)CC(=O)NCc2ccc3c(c2)OCO3)c2ccccc21	2.01%
C/C(COc1ccccc1)=N\NC(=O)c1nnn(-c2nonc2N)c1-c1ccc(C)cc1	-1.04%
CC(C)COC(=O)c1ccc(NC(=O)C2C3C=CC(C3)C2C(=O)O)cc1 (stereo not drawn)	6.16%
COc1cc(CCC(=O)N2CCN(c3ccccc3Cl)CC2)cc(OC)c1OC	-3.86%
Cc1cnc(C)c(N2CCN(C(=O)C3CCC(=O)N(CCc4cccc(F)c4)C3)CC2)n1 (stereo not drawn)	1.57%
Cc1ccc(NC(=O)CSCC(=O)N2CCOCC2)cc1	2.72%
C[C@@H]1COc2cccc(N3CCCC3)c2S(=O)(=O)N1C	0.41%
O=C(CSc1n[nH]c(=O)n1-c1ccccc1)Nc1ccccc1C(F)(F)F	-2.36%
CCC(C)(C)NC(=O)C(c1cccc(OC)c1OC)N(CC(C)C)C(=O)CCC(=O)Nc1cc(C)on1 (stereo not drawn)	-7.74%
O=C(Cn1nnc(-c2ccc3c(c2)OCO3)n1)NCc1ccco1	-0.02%
CN(C)C(=O)c1cccc(-c2cnc3sc(NCc4ccc5c(c4)OCO5)nn23)c1	43% (active)
CCN(CC(=O)NCCCN1CCOCC1)S(=O)(=O)c1cc(Cl)ccc1Cl	-0.24%
O=C(CC1CCCCC1)NCc1ccccc1	0.16%
COC(=O)c1ccc2nc(-c3ccc(OC)c(OC)c3)c(Cc3ccccc3)n2c1	20.9%
CCOC(=O)Cc1c(C)nc2c(C#N)c(C)nn2c1C	6.49%
C=CCn1nc(C(=O)OCC)cc1-c1sc(NC(=O)c2ccccc2)nc1C	3.57%
COCCCN1C(=O)c2ccc(C(=O)OCC(=O)NCc3ccccc3OC)cc2C1=O	-7.6%
CCCC(c1nnnn1C(C)(C)C)N1CCN(Cc2ccccc2)CC1 (stereo not drawn)	-1.17%

Structure (SMILES)	activation
CCCc1c(C)nc2scc(-c3ccc(Cl)cc3)n2c1=O	3.02%
COc1ccc(CSc2nc(N3CCOCC3)c3c(c2C#N)CC(C)(C)OC3)cc1	48.4% (active)
CCCCc1ccc(S(N)(=O)=O)cc1	1.33%
CC(NCc1nc2ccccc2n1C)C12CC3CC(CC(C3)C1)C2 (stereo not drawn)	-3.22%
CN(CC(=O)Nc1ccccc1Cl)C(=O)COc1cccc2c1OC(C)(C)C2	-1.31%
Cc1ccc(NC(=S)N2CCCC(c3ccccc3)=N2)cc1	-5.08%
CCCCN(C)CCNC(=O)C1CCCN(S(=O)(=O)c2cccc3nsnc23)C1 (stereo not drawn)	4.51%
CC(=O)NC(Cc1ccc(F)cc1)C(=O)O (stereo not drawn)	7.58%
COC(=O)[C@@H]1C[C@@]2(O)[C@H](O)[C@H](O)[C@H](O)C[C@H]2N1Cc1ccc(C)s1	6.96%
CCOCCCNC(=O)Cc1cc(=O)[nH]c(=O)[nH]1	-0.88%
CC(=O)Nc1ccc(Nc2ncnc3c2nnn3Cc2ccccc2Cl)cc1	-5.33%
Cc1ccccc1C1=NC(C(F)(F)F)(C(F)(F)F)c2c(n(-c3ccc(F)cc3)c(=O)[nH]c2=O)N1	-3.86%
COc1ccccc1C(=O)C(O)c1ccccc1OC (stereo not drawn)	4.06%
Cc1ccc(NS(=O)(=O)c2ccc(C(=O)NCCCN3CCOCC3)cc2)cc1	1.4%
Cc1ccc(/C=C(\C#N)C(=O)Nc2cccc3ncccc23)o1	-4.94%
C=CCn1c(=O)c(C(=O)NCc2ccc3c(c2)OCO3)c(O)c2ccccc21	5.25%
CC1=NN(C(=O)Cc2ccc(C)cc2)C(O)(c2cccnc2)C1 (stereo not drawn)	-0.71%
CCOc1ccccc1N1CCN(C(=S)Nc2ccc(S(N)(=O)=O)cc2)CC1	0.9%
COC(=O)[C@@H]1C[C@@]2(O)[C@@H](O)[C@@H](O)[C@@H](O)C[C@H]2N1Cc1ccc(C)s1	-2.84%
COc1ccc(-n2c(SCC(=O)Nc3ccc4c(c3)OCCO4)nnc2-c2ccc(Cl)cc2)cc1	-4.33%
COc1ccccc1NC(=O)CSc1nnc(Cn2nnc(-c3ccccc3)n2)n1-c1ccccc1	-7.79%
COC(=O)CN(c1cccc(C(C)=O)c1)S(C)(=O)=O	-0.3%

Structure (SMILES)	activation
COc1ccc(C2c3ccc(O)cc3Oc3ncn(CCCO)c(=N)c32)cc1OC (stereo not drawn)	2.6%
C[C@@H]1CN([C@@H](C)CO)C(=O)CCCn2nncc2CO[C@H]1CN(C)Cc1ccc(C(F)(F)F)cc1	-5.26%
Fc1cccc(Cc2c(-c3cccc(Cl)c3)nc3ccc(Br)cn23)c1	-1.56%
Cc1ccccc1C(=O)OC1OC(=O)C(Cl)=C1Nc1ccccc1 (stereo not drawn)	2.61%
CCn1c(/C=C/Nc2ccccc2)[n+](CC)c2ccc(C(=O)OCC(F)(F)F)cc21	-2.59%
CCc1ccccc1S(=O)(=O)Cc1ccc(C(=O)NCCc2ccccc2)o1	2.27%
COCCn1c(CN2CCC(Cc3ccccc3)CC2)nc2c1c(=O)n(C)c(=O)n2C	-2.04%
COc1ccc(CNC(=O)COC(=O)CCS(=O)(=O)c2ccc(C)cc2)cc1OC	-7.76%
CC(=O)N1C(C)c2ccccc2C(C)(C)CC12CCCCC2 (stereo not drawn)	1.32%
O=C(Oc1ccc(C(=S)N2CCOCC2)cc1)c1ccc(F)cc1	-0.5%
O=C1CSC(c2cccc(F)c2)N1c1ccc(O)cc1 (stereo not drawn)	2.71%
O=C(NCc1ccncc1)C1CCCN(S(=O)(=O)c2ccc(Br)cc2)C1 (stereo not drawn)	-0.66%
Cc1ccc(S(=O)(=O)N2CCOCC2)cc1NC(=O)CSc1nnc(N)s1	-3.12%
Cc1cc(C)c(C#N)c(SCc2ccc3c(c2)OCO3)n1	6.77%
CC1CCCCN1S(=O)(=O)CCNC(=O)c1ccccc1 (stereo not drawn)	-2.73%
O=C(Cc1ccc(-n2c(=O)c3sccc3n(Cc3ccc(F)cc3)c2=O)cc1)NCc1ccco1	6.68%
Cn1c(CC2Sc3ccccc3NC2=O)nnc1SCC(=O)c1ccc(Cl)cc1 (stereo not drawn)	-0.22%
Cc1cccc(NC(=S)N2CCCC(c3nc4ccccc4[nH]3)C2)c1 (stereo not drawn)	0.09%
O=C1OCC2=C1C(c1ccccc1)CC(=O)N2c1cccc(F)c1 (stereo not drawn)	3.79%
O=C(CCCCCN1C(=O)C2C3C=CC(C3)C2C1=O)Nc1ccccn1 (stereo not drawn)	9.16%
CN1CCN(S(=O)(=O)c2ccc(NC(=O)C3CCCO3)cc2)CC1 (stereo not drawn)	1.58%
CC(C)OC(=O)c1sc2nc3c(cc2c1N)C(=O)CCC3	16.4%

Structure (SMILES)	activation
Cc1ccc(CNC(=O)C(=O)c2cn(CC(=O)N3CCOCC3)c3ccccc23)cc1	-3.39%
CS(=O)(=O)N(CC(=O)N1CCN(c2cccc(Cl)c2)CC1)c1ccccc1	-0.13%
COC(=O)c1ccc([C@@H](O)[C@H](C)C(=O)CC(=O)OC(C)(C)C)cc1	5.42%
COc1ccc(C(=O)OC(C)C(=O)NC2CCCC2)cc1S(=O)(=O)N1CCOCC1 (stereo not drawn)	-5.5%
OC(CCl)CCl	-3.1%
O=C(NCCc1ccco1)c1nn(Cc2ccccc2)c(=O)c2ccccc12	49.5% (active)
CC1(c2ccc(Cl)cc2Cl)NC(=O)N(CC(=O)Nc2cccnc2Cl)C1=O (stereo not drawn)	3.74%
Cc1ccsc1C(=O)NCCc1ccco1	1.1%
CC1(C)O[C@@H]2[C@H](O1)[C@@H](COS(=O)(=O)O)O[C@H]2n1ccc(=O)[nH]c1=O	1.28%
COc1ccc(OC)c(NC(=O)c2cnn(-c3ccccc3Cl)c2NC(=O)c2ccco2)c1	-0.32%
C/C(Cl)=C\Cn1c(Nc2cccc(C)c2)nc2c1c(=O)n(C)c(=O)n2C	45.4% (active)
O=Cc1c(Cl)cccc1Cl	-13.9%
Cc1ccc(C)n1-c1ccncc1	1.81%
O=C(OCCN1C(=O)c2ccccc2C1=O)[C@@H]1CC(O)CN1S(=O)(=O)c1ccccc1[N+](=O)[O-] (stereo partly drawn)	-3.1%
COC(=O)[C@@]12CCCCC3=C1N(CCC3)C(=O)[C@H]2CC(=O)NCc1cccc2ccccc12	-3.99%
c1coc(CCNc2ncnc3ccc(-c4ccc5c(c4)OCO5)cc23)c1	50.1% (active)
CC(CCc1ccc(O)cc1)NCc1ccc(Cl)cc1Cl (stereo not drawn)	-2.85%
Cc1oc2nc(SCC(=O)Nc3ccc(S(N)(=O)=O)cc3)nc(NC(=O)c3ccccc3)c2c1C	-7.74%
CCCCn1c(N)c(N2CCOCC2)c(=O)n(CC(=O)NCCc2ccccc2)c1=O	0.41%
C=CCN(Cc1ccc2c(c1)OCO2)C(C#CC1CC1)C(C)(C)C (stereo not drawn)	-14.9%
Cc1ccc(C(=O)COC(=O)CCCC(=O)NC2CCCCC2)cc1[N+](=O)[O-]	-3.79%
CCCOc1ccc(CN(CCO)CCO)cc1C(=O)OC	3.92%
